Assay [1] in a line: Nuclear factor erythroid 2-related factor 2/antioxidant responsive element (Nrf2/ARE) small molecule agonists: luciferase reporter gene qHTS assay in human keratinocytes (AID 1919969). Further: nearly all actives have a fitted effect of over 35% in size. Further: potency means the concentration at half of the fitted maximal effect.
For assay [2], the target named is Gonadotropin-releasing hormone receptor (Homo sapiens) (UniProt P30968). The assay can be described thus: Human gonadotropin-releasing hormone receptor (GnRHR) small molecule agonists, calcium flux assay in GnRHR-HEK293 cells (AID 1920063). Further: nearly all actives have a fitted effect of over 35% in size. In short, it runs like this:
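HEK293 cells stably expressing human GnRHR were dye-loaded for 1 h at 37 C. Compound was added in agonist mode and fluorescence (Ex/Em 480/540) recorded kinetically for 3 min. Fifteen concentrations, triplicates.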
(In general: Calcium assays in cells follow changes in intracellular calcium, usually with a dye or a luminescent sensor.)

For assay [3], the target named is KiSS-1 receptor (Homo sapiens) (UniProt Q969F8). Briefly: Human kisspeptin (KISS1R) small molecule agonists, calcium flux assay in KISS1R-HEK293 cells (AID 1920064; active means well fitted activation curve with a large enough effect in the repeat runs). In outline:
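HEK293 cells stably expressing human KISS1R were loaded with calcium dye for 1 h at 37 C, then given compound; fluorescence (Ex/Em 480/540) was read kinetically for 3 min. Fifteen concentrations, triplicate.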

Assay [4] is described as follows: p53 small molecule agonists, cell-based qHTS assay with human liver microsomes (AID 1963577).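 Further: p53 response element beta-lactamase reporter cells with liver microsomes plus NADPH.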 In short, it runs like this:
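Steps: plate p53RE-bla cells, incubate 5 h at 37 C; add compound in DMSO; add microsomes (0.5 mg/mL final) and NADPH (0.5 mg/mL final); incubate 16 h at 37 C; add LiveBLAzer, 2 h RT; read fluorescence.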
(In general: In qHTS, concentration-response curves come from the screen itself.)

Assay [5] in a line: p53 small molecule agonists, cell-based qHTS assay with rat liver microsomes (AID 1963578). In short, it runs like this: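 Metabolic activation is supplied by rat liver microsomes with NADPH (each 0.5 mg/mL final). p53RE-bla cells incubate with compound 16 h at 37 C; reporter activity is measured by LiveBLAzer fluorescence.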
Assay [6] in a line: p53 small molecule agonists, cell-based qHTS assay with human liver microsomes: qHTS cell viability counter screen (AID 1963579). Further: nearly all actives have a fitted effect of over 45% in size. In short, it runs like this: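 After the 460/530 nm beta-lactamase read, CellTiter-Glo was added to the same wells and luminescence measured after 30 min at room temperature, giving viability of p53RE-bla cells treated 16 h with compounds plus microsomes and NADPH.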

Assay [7] is described as follows: p53 small molecule agonists, cell-based qHTS assay with rat liver microsomes: qHTS cell viability counter screen (AID 1963580). Further: nearly all actives have a fitted effect of over 45% in size. In outline: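 Intracellular ATP, by CellTiter-Glo luminescence, defines viability. HCT-116 p53RE-bla cells, 4,000 per well, were compound-treated in the presence of rat liver microsomes and NADPH for 16 h at 37 C.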
Assay [8] is described as follows: p53 small molecule agonists, cell-based qHTS assay: qHTS cell viability counter screen (AID 1963581). Further: nearly all actives have a fitted effect of over 45% in size. In short, it runs like this:
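p53RE-bla HCT-116 cells, compounds added 5 h after plating and incubated 16 h at 37 C. Cytotoxicity measured in the same wells as intracellular ATP by CellTiter-Glo luminescence after 30 min at room temperature.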

A short description of assay [9]: p53 small molecule agonists, cell-based qHTS assay (AID 1963582; active means well fitted activation curve with a large enough effect in the signal ratio in the repeat runs, not every such curve was filed as active; the % refers to the signal ratio). In short, it runs like this:
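p53RE-bla reporter cells, compounds added in DMSO after 5 h plating, incubated 16 h at 37 C. Beta-lactamase read via 2 h room-temperature LiveBLAzer B/G FRET substrate, fluorescence intensity.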

In assay [10] the target is 5-hydroxytryptamine receptor 2A (Homo sapiens) (UniProt P28223). The assay can be described thus: 5-hydroxytryptamine receptor 2A (HTR2A) small molecule antagonists, cell-based qHTS assay (AID 1963586). Further: nearly all actives have a fitted effect of over 45% in size. In outline: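 Antagonist-mode intracellular calcium assay: DOI (4 nM) added after 5 min compound pre-incubation at room temperature to dye-loaded HTR2A-CHO cells. Fluorescence followed for 3 min, sampled every second.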

In assay [11] the target is Muscarinic acetylcholine receptor M1 (Homo sapiens) (UniProt P11229). Briefly: Cholinergic receptor muscarinic 1 (CHRM1) small molecule antagonists, cell-based qHTS assay (AID 1963588). Further: nearly all actives have a fitted effect of over 40% in size. In short, it runs like this: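 CHRM1-CHO calcium-flux assay, antagonist mode. Cells were seeded 18 h, dye-loaded 1 h at 37 C and given compound for 5 min at RT, then acetylcholine was added at 50nM. FDSS fluorescence was read 3 min; 15 concentrations, three runs.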

For assay [12] the target is unchanged. The assay can be described thus: Cholinergic receptor muscarinic 1 (CHRM1) small molecule agonists, cell-based qHTS assay (AID 1963589). Further: nearly all actives have a fitted effect of over 35% in size. In short, it runs like this:
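CHO cells stably expressing human CHRM1 were loaded with calcium dye for 1 h at 37 C, then compound was added in agonist mode. Intracellular calcium fluorescence was followed kinetically at 1 s intervals. Fifteen concentrations were tested in three independent runs.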

Assay [13] in a line: cAMP Responsive Elements (CRE) small molecule antagonists, cell-based qHTS assay (AID 1963591; active means well fitted inhibition curve with a large enough effect in the signal ratio in the repeat runs, not every such curve was filed as active; the % refers to the signal ratio). In outline:
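CRE-bla HEK293T cells plated 18 h, then given compound plus NKH477 at 0.25 uM final for 3 h at 37C. Beta-lactamase reporter read with LiveBLAzer B/G FRET substrate after 2 h at room temperature.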

Assay [14] addresses Beta-2 adrenergic receptor (Homo sapiens) (UniProt P07550). The assay can be described thus: Adrenergic beta2 receptor (ADRB2) small molecule antagonists, cell-based qHTS assay (AID 1963592). Further: series mostly up to about 92 µM; nearly all actives have a fitted effect of over 50% in size. In outline: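 Cells (CHO, stable ADRB2 overexpression) incubated 18-20hr at 37C; compounds added from DMSO; agonist mix (1nM isoproterenol, 100uM IBMX, 25uM Ro-20-1724) added; 0.5hr RT; d2-cAMP and anti-cAMP-cryptate added; 1hr RT; 665/615 nm read.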

Assay [15] has the same target. The assay can be described thus: Adrenergic beta2 receptor (ADRB2) small molecule agonists, cell-based qHTS assay (AID 1963593).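 Further: CHO cells stably overexpressing human ADRB2.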 In short, it runs like this:
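CHO cells stably over-expressing ADRB2 were plated overnight at 37C, then dosed with compounds plus a stimulation mix containing 100uM IBMX and 25uM Ro-20-1724 for 0.5hr at room temperature. cAMP was measured by HTRF competition, 1hr.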

In assay [16] the target is D(2) dopamine receptor (Homo sapiens) (UniProt P14416). Briefly: Dopamine D2 receptor (DRD2) small molecule agonists, cell-based qHTS assay (AID 1963594). Further: nearly all actives have a fitted effect of over 35% in size. In short, it runs like this:
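cAMP accumulation in DRD2-HEK293 cells measured by HTRF after 1 h detection; compounds added 10 min before NKH477 (200nM […]) forskolin-analogue stimulation, 30 min at room temperature, with Ro20-1724 present at 0.1 mM final.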

The target is the same in assay [17]. Briefly: Dopamine D2 receptor (DRD2) small molecule antagonists, cell-based qHTS assay (AID 1963595; active means well fitted inhibition curve with a large enough effect in the signal ratio in the repeat runs, with a control signal flat; the % refers to the signal ratio). In outline: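 HEK293 cells stably expressing DRD2, preincubated with 0.1 mM Ro20-1724 and compounds 10 min, were stimulated with 200 nM NKH477 plus 12 nM quinpirole for 30 min at room temperature; cAMP measured by HTRF (665/620 nm).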
A short description of assay [18]: G protein-coupled receptor (GPCR) small molecule agonists, calcium flux assay: HEK293 wild type cell line counter screen (AID 1920065). In short, it runs like this:
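Wild-type HEK293 cells plated 18 h, loaded with calcium dye 1 h at 37 C, then compounds added in agonist mode (ATP as positive control). Kinetic fluorescence Ex/Em 480/540 recorded 3 min at 1 sec intervals; 15 concentrations, triplicate.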

The target of assay [19] is 5-hydroxytryptamine receptor 2A (Homo sapiens) (UniProt P28223). The assay can be described thus: 5-hydroxytryptamine receptor 2A (HTR2A) small molecule agonists, cell-based qHTS assay (AID 1963587). Further: nearly all actives have a fitted effect of over 30% in size. In outline: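 Kinetic calcium-flux fluorescence (2 min, 1 sec intervals) after compound addition in agonist mode. HTR2A-CHO cells were cultured 18 h, then dye-loaded 1 h at 37 C.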

Assay [20] in a line: cAMP Responsive Elements (CRE) small molecule agonists, cell-based qHTS assay (AID 1963590). In short, it runs like this: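 CRE-bla HEK 293T cells, 2,000/well in DMEM with 10% dialyzed FBS and 25 mM HEPES, pre-incubated 18 h at 37 C, then exposed to compound 3 h at 37 C. Beta-lactamase reporter read with LiveBLAzer B/G FRET substrate after 2 h at room temperature.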

“And” between values parts separate entries of the source, which are not always exact repeats. Equal entries are not always repeated. Results filed as inconclusive are left out. The source made the active and inactive calls. Unless noted, the call rests on the fitted dose curve.

Sequence of 5-hydroxytryptamine receptor 2A (Homo sapiens) (P28223 whole entry, looked up): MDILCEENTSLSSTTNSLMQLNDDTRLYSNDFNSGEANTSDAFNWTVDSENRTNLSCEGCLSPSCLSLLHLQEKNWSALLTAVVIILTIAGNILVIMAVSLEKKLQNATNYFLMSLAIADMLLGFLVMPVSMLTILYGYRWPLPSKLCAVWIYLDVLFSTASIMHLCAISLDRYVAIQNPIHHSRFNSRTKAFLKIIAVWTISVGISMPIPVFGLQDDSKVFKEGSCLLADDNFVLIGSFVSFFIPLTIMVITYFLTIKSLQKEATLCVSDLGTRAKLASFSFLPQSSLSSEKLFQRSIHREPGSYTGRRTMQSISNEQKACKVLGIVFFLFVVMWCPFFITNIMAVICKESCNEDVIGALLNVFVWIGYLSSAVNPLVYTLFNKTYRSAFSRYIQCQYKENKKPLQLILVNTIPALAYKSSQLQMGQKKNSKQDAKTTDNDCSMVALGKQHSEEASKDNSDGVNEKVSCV
Sequence of KiSS-1 receptor (Homo sapiens) (Q969F8 whole entry, looked up): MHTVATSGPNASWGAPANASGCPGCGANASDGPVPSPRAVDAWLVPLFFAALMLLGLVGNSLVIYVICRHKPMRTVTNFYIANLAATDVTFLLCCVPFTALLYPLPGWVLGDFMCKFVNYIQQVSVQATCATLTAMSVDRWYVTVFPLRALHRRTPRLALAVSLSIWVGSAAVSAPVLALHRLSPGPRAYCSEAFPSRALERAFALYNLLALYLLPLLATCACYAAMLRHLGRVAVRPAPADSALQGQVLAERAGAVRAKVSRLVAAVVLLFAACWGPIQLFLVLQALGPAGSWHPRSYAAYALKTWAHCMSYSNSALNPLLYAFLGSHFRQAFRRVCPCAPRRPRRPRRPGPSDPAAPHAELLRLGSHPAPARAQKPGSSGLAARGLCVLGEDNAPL
Sequence of D(2) dopamine receptor (Homo sapiens) (P14416 whole entry, looked up): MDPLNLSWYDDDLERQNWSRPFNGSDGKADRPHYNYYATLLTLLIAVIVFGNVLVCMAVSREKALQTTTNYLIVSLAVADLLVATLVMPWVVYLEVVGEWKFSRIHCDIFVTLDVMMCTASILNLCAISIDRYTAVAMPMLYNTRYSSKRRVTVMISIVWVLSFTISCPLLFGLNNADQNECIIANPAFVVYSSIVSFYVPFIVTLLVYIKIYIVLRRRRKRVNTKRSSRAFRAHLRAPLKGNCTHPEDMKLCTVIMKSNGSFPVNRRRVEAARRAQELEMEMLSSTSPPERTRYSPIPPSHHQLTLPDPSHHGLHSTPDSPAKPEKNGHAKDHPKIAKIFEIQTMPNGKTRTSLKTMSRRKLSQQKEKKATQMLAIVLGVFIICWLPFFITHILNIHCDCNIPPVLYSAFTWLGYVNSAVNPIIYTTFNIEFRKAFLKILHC
Sequence of Muscarinic acetylcholine receptor M1 (Homo sapiens) (P11229 whole entry, looked up): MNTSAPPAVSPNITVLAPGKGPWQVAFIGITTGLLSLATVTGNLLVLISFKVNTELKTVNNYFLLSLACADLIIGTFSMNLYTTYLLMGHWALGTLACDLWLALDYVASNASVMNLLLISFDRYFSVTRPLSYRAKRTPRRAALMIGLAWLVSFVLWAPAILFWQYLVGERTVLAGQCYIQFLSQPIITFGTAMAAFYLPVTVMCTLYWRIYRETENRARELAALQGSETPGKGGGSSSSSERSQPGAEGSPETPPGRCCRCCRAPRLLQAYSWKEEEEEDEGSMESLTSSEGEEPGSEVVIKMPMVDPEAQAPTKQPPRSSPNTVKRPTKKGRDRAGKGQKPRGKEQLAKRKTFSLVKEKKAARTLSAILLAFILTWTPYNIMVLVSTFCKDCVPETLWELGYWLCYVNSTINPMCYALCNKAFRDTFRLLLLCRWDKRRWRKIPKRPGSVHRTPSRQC
Sequence of Beta-2 adrenergic receptor (Homo sapiens) (P07550 whole entry, looked up): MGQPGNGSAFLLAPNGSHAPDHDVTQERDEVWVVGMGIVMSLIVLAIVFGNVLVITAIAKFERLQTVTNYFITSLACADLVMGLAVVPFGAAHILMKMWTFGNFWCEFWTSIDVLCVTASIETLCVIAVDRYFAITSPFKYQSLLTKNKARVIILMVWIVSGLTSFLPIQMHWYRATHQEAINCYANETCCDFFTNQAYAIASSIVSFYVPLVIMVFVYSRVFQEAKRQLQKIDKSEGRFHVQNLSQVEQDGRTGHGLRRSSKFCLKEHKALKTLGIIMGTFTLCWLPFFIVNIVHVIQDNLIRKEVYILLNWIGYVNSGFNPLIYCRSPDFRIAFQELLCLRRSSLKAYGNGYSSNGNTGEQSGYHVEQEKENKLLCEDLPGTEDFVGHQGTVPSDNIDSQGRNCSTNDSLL
Sequence of Gonadotropin-releasing hormone receptor (Homo sapiens) (P30968 whole entry, looked up): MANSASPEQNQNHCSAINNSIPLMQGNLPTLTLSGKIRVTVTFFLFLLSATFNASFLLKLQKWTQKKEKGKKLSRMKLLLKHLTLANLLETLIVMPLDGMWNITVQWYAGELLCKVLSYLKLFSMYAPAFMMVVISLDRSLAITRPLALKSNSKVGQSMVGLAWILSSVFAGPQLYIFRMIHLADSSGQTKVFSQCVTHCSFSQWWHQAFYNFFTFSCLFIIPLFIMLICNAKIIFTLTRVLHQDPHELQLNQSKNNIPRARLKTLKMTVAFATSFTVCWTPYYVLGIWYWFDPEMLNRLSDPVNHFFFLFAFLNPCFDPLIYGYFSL

Consider `CC(C)=CCOc1c2occc2cc2ccc(=O)oc12`, for which the Potency entry in assay [1], in assay [2], in assay [3], in [4], in [5] and in assay [6] was “inactive” in each case. In addition, the Potency result in [7], in [8], in [9], in assay [10], in assay [11] and in assay [12] was “inactive” in each case. The Potency result in assay [13], in assay [14], in [15], in assay [16] and in [17] was “inactive” throughout.

With `O=C(Nc1ccccc1)c1ccccc1I`, the Potency entry in assay [1], in assay [2], in [3], in assay [18], in assay [6] and in [7] was “inactive” each time. The Potency entry in [8], in assay [10], in assay [19], in [11], in assay [12] and in [20] was “inactive” throughout. Also, the Potency entry in assay [13], in assay [14], in [16] and in [17] was “inactive” each time.

With `CN(C)CCN(C)C`, the Potency result in assay [1], in assay [2], in assay [3], in assay [18], in assay [6] and in assay [7] was “inactive” in each case. In addition, the Potency result in [11], in [12], in assay [20], in assay [13], in [14] and in assay [15] was “inactive” throughout. Besides, the Potency result in [16] and in [17] was “inactive” each time.

With `O=[N+]([O-])c1c2ccccc2cc2ccccc12`, in assay [1], the Potency was 21.4 µM (active). In addition, the Potency entry in assay [2], in [3], in [18], in [5], in [6] and in [7] was “inactive” in each case. The Potency entry in assay [19], in [11], in assay [12] and in assay [16] was “inactive” throughout.

In the case of `NC(=O)CS(=O)C(c1ccccc1)c1ccccc1` (stereo unspecified), the Potency result in [1], in assay [2], in [3], in assay [18], in assay [5] and in assay [7] was “inactive” throughout. The Potency entry in assay [8], in assay [9], in assay [20], in assay [13] and in assay [17] was “inactive” in each case.

Take `CCCN(CCC)c1c([N+](=O)[O-])cc(C(F)(F)F)cc1[N+](=O)[O-]`: the Potency in assay [1] was 19.3 µM (active) and 61.1 µM (active). For the same compound, the Potency entry in assay [2], in assay [3], in [18], in [6], in assay [7] and in [8] was “inactive” each time. Moreover, the Potency result in [10], in assay [19], in assay [11], in assay [12], in assay [20] and in [13] was “inactive” each time. The Potency result in [14], in assay [15], in assay [16] and in [17] was “inactive” in each case.

In the case of `CCOP(=S)(Oc1ccc([N+](=O)[O-])cc1)c1ccccc1` (stereo unspecified), the Potency result in [1], in assay [2], in [3], in [18], in assay [6] and in assay [7] was “inactive” throughout. For the same compound, the Potency result in assay [8], in assay [10], in assay [19], in [12], in assay [20] and in assay [13] was “inactive” throughout. Besides, the Potency entry in assay [15] and in assay [17] was “inactive” each time.

In the case of `Nc1ccc(Cl)cc1C(=O)c1ccccc1`, the Potency result in [1], in [2], in assay [3], in assay [18], in assay [5] and in [11] was “inactive” throughout. The Potency entry in [13], in assay [14], in assay [16] and in assay [17] was “inactive” each time.

For `CCC(OC(C)=O)C(CC(C)NC)(c1ccccc1)c1ccccc1` (stereo unspecified), the Potency entry in assay [1], in assay [2], in [3], in assay [4], in [5] and in assay [6] was “inactive” in each case. In addition, the Potency result in assay [7], in assay [8], in assay [9], in assay [10], in assay [11] and in [12] was “inactive” throughout. The Potency entry in assay [13], in assay [14], in assay [16] and in [17] was “inactive” each time.
